Experimental data reported in the supplement of paper PMC10849652.
Targets with a hit are over-represented here; the source holds about 8,800 in all. About 0.5% of all pairs of compound and target were hits.

What follows are targets tested with C1=CC=C2C(=C1)C3=NNC4=CC=CC(=C43)C2=O (assay: log2 fold change, soluble protein after heating vs DMSO (PISA); higher = thermal stabilisation; K562 lysate, 10 uM; active = over 0.2 and 3.5 SD of the protein, either way, in both replicates (recomputed)).
Method in brief: (§1)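 Thermal stability, expressed as log-two fold change relative to solvent controls, is given from duplicates. Crude K562 extract in PBS pH 7.4 with 1 mM MgCl2, at 1 mg/mL protein, was treated with 10 μM compound for 30 min and heated in aliquots for 3 min across 48°C-58°C. After pooling, adjustment to 0.5% NP-40 at 4°C and centrifugation at 21,000xg for 90 min, supernatant protein was measured by TMTpro 16plex LC-MS/MS with channel sums equalised.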

UniProt P17707, sequence (P17707 whole entry, looked up): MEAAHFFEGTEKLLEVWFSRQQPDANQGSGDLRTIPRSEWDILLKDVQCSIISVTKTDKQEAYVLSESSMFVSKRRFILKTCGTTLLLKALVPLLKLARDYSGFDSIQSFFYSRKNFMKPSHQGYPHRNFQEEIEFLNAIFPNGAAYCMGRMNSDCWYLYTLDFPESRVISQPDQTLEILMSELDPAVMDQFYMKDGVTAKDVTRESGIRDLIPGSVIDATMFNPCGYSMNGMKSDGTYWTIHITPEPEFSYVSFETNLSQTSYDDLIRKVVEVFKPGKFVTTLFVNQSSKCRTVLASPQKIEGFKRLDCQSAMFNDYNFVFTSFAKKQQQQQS
UniProt P42684, sequence (P42684 whole entry, looked up): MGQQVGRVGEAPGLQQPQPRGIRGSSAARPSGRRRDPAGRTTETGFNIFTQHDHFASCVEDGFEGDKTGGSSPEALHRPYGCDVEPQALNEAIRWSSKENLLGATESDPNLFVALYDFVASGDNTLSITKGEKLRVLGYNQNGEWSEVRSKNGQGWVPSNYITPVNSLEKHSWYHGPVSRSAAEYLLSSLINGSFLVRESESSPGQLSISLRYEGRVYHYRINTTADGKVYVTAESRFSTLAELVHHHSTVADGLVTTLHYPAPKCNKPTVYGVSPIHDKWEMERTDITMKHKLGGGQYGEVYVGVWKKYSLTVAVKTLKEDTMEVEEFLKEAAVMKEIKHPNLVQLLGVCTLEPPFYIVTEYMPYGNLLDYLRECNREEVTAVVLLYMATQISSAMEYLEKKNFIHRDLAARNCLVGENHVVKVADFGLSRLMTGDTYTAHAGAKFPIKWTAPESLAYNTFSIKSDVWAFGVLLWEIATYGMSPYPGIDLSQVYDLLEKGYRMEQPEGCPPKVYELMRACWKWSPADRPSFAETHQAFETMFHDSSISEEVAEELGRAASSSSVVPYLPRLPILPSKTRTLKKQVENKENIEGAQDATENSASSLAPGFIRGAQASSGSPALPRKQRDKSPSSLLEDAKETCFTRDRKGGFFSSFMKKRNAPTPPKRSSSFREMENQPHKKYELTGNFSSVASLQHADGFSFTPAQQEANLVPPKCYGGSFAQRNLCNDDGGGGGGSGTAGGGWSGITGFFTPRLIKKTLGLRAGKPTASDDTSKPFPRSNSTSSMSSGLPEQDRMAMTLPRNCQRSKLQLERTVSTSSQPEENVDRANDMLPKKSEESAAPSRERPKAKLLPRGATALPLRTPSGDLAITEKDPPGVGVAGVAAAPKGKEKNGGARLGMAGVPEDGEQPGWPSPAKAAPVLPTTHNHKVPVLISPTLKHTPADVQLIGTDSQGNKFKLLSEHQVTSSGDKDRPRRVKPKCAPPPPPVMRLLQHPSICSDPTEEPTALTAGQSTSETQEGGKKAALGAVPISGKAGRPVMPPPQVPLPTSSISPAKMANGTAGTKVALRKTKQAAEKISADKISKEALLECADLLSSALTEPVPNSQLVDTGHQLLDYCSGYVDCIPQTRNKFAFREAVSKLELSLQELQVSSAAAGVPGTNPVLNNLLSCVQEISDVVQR
UniProt P31749, sequence (P31749 whole entry, looked up): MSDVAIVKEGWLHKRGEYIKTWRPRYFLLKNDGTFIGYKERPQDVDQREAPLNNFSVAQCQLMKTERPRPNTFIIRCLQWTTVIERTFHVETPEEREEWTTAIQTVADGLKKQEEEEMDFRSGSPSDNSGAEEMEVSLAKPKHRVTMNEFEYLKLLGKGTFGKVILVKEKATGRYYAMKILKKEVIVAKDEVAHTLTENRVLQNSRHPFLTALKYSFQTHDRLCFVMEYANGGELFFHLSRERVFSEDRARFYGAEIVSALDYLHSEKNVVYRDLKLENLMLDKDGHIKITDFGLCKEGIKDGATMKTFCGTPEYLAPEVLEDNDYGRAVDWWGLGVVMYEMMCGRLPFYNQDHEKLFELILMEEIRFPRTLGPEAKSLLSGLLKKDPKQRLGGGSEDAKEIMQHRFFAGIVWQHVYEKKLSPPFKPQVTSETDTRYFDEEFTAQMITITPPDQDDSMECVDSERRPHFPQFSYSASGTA
UniProt Q8IZP0, sequence (Q8IZP0 whole entry, looked up): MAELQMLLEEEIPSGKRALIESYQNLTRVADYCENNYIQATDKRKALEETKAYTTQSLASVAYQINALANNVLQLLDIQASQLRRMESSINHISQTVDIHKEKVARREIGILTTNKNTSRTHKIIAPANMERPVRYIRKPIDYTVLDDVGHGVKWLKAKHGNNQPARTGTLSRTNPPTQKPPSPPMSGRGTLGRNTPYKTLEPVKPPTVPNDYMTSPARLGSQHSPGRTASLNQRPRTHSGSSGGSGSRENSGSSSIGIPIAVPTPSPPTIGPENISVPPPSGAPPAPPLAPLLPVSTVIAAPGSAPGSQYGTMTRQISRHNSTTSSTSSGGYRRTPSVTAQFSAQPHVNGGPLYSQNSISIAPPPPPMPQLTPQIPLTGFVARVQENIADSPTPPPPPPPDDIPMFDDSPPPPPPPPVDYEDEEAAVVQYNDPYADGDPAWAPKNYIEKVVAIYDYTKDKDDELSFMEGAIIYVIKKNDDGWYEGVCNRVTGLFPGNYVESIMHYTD
UniProt Q9BTT0, sequence (Q9BTT0 whole entry, looked up): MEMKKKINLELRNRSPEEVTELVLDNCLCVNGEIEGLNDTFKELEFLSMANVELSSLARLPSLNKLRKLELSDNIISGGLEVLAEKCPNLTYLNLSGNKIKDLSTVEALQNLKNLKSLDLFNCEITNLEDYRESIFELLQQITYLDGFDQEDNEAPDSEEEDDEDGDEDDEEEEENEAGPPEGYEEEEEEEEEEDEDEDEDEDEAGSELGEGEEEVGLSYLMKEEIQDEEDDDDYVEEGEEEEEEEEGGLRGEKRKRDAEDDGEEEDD
UniProt P09110, sequence (P09110 whole entry, looked up): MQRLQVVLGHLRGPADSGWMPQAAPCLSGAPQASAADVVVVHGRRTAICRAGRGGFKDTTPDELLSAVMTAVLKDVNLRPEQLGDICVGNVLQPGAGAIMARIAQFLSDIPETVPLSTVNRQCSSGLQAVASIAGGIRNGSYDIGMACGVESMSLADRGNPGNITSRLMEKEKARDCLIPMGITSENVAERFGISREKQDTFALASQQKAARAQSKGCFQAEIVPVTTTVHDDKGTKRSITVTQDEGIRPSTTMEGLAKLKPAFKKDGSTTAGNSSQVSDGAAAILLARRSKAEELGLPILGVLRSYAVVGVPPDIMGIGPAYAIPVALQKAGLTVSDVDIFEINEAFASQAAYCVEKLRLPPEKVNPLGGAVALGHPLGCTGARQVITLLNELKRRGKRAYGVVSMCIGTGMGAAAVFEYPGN
UniProt P08758, sequence (P08758 whole entry, looked up): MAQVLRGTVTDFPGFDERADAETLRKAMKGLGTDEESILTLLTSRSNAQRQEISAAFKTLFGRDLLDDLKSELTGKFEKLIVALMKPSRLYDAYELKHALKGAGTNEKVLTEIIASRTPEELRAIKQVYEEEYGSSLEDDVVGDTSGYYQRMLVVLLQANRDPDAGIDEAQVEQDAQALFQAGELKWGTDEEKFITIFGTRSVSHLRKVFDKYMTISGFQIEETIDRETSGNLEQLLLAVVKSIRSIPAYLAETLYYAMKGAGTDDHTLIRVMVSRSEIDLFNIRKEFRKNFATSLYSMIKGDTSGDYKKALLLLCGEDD
UniProt Q9Y4X0, sequence (Q9Y4X0 whole entry, looked up): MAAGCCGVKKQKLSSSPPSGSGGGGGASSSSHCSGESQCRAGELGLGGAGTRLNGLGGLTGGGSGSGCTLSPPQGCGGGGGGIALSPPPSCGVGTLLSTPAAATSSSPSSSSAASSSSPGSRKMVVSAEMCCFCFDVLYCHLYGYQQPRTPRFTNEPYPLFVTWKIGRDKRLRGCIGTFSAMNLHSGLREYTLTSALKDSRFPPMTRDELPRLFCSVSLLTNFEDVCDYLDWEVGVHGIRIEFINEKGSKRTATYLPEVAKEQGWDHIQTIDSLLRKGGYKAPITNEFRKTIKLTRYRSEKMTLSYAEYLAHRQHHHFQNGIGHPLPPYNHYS
UniProt Q12797, sequence (Q12797 whole entry, looked up): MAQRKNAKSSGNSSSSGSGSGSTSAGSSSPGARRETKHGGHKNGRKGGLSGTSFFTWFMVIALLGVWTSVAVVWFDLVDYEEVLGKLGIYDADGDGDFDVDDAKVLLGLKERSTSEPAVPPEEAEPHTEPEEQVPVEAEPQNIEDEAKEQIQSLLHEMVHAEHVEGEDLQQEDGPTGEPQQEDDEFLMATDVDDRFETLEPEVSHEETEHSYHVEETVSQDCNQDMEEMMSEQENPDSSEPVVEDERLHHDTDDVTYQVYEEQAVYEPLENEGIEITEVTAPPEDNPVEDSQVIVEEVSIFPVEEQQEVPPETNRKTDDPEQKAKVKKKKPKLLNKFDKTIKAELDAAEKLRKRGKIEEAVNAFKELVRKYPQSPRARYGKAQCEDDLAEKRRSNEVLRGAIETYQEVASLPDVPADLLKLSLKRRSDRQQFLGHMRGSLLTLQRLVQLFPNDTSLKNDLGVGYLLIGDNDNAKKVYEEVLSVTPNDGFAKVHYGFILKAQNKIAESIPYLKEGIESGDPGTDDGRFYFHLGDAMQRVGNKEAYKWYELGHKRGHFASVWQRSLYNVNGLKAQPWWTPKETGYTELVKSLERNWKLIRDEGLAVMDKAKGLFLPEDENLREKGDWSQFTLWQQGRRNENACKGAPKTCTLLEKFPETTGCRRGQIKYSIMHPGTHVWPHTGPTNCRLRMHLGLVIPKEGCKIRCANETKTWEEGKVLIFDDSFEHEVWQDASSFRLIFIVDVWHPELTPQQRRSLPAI
UniProt Q9BRQ8, sequence (Q9BRQ8 whole entry, looked up): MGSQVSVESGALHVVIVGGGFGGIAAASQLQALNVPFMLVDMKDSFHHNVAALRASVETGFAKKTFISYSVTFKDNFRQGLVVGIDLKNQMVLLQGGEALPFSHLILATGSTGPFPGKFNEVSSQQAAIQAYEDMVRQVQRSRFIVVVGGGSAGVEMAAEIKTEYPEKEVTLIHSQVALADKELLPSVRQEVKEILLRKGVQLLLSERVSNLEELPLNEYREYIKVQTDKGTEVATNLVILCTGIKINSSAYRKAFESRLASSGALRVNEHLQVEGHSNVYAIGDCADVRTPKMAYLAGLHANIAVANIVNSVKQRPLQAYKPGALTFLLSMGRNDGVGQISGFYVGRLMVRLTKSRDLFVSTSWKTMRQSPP

log2 fold change, inactive:
ANXA5 (UniProt P08758) 0.009
ANKRD27 (UniProt Q96NW4) -0.094
AMMECR1 (UniProt Q9Y4X0) -0.001
AP1G2 (UniProt O75843) 0.001
ASPH (UniProt Q12797) -0.022
ABI1 isoform 9 (UniProt Q8IZP0) -0.014
ABL2 (UniProt P42684) -0.003
AMD1 (UniProt P17707) 0.011
ANKRD52 (UniProt Q8NB46) -0.092
ANP32E (UniProt Q9BTT0) -0.065
AKT1 (UniProt P31749) 0.018
ACAA1 (UniProt P09110) 0.016
AFF4 (UniProt Q9UHB7) 0.003

Each target was assayed with C1CCN(C1)C(=O)NC2=CC=CC(=C2)NC3=NC=C(C(=N3)NCCC4=CN=CN4)Br in the same assay as above.
Method in brief: as §1

log2 fold change, inactive:
ADRM1 (UniProt Q16186) 0.012
ADD1 isoform 3 (UniProt P35611) -0.015
AGGF1 (UniProt Q8N302) -0.038
ANKRD40 (UniProt Q6AI12) 0.296
AIMP1 isoform 2 (UniProt Q12904) -0.02
AMPD3 isoform 4 (UniProt Q01432) -0.002
AGTPBP1 (UniProt Q9UPW5) -0.017
AIFM2 (UniProt Q9BRQ8) -0.025
ARL1 (UniProt P40616) -0.046
ACSL1 (UniProt P33121) 0.009
ACTBL2 (UniProt Q562R1) 0.064
ALG13 (UniProt Q9NP73) -0.01
AGPS (UniProt O00116) -0.034
ARL15 (UniProt Q9NXU5) 0.004
ALDH2 (UniProt P05091) 0.011
ADAM17 (UniProt P78536) 0.052
ABCF2 isoform 2 (UniProt Q9UG63) 0.049
AK4 (UniProt P27144) 0.036
ABCD3 (UniProt P28288) -0.084
ADAMTS5 (UniProt Q9UNA0) 0.058
ABHD16A (UniProt O95870) 0.014
AGO4 (UniProt Q9HCK5) 0.009
ALDH1B1 (UniProt P30837) -0.025
ANXA5 (UniProt P08758) -0.003
ANKRD27 (UniProt Q96NW4) -0.036
AMMECR1 (UniProt Q9Y4X0) 0.009
AP1G2 (UniProt O75843) -0.003
ASPH (UniProt Q12797) -0.011
ABI1 isoform 9 (UniProt Q8IZP0) 0.006
ABL2 (UniProt P42684) -0.065
AMD1 (UniProt P17707) 0.114
ANKRD52 (UniProt Q8NB46) 0.008
ANP32E (UniProt Q9BTT0) -0.025
AKT1 (UniProt P31749) -0.034
ACAA1 (UniProt P09110) 0.014
AFF4 (UniProt Q9UHB7) 0.032

What follows are targets tested with C1CN(CCC1(CC2=CC=C(C=C2)Cl)N)C3=NC=NC4=C3C=CN4 in the same assay as above.
Method in brief: as §1

log2 fold change, inactive:
ADRM1 (UniProt Q16186) 0.007
ADD1 isoform 3 (UniProt P35611) -0.014
AGGF1 (UniProt Q8N302) -0.022
ANKRD40 (UniProt Q6AI12) 0.203
AIMP1 isoform 2 (UniProt Q12904) 0.02
AMPD3 isoform 4 (UniProt Q01432) -0.002
AGTPBP1 (UniProt Q9UPW5) 0.005
AIFM2 (UniProt Q9BRQ8) 0.018
ARL1 (UniProt P40616) 0.025
ACSL1 (UniProt P33121) 0.012
ACTBL2 (UniProt Q562R1) 0.109
ALG13 (UniProt Q9NP73) 0.083
AGPS (UniProt O00116) 0.015
ARL15 (UniProt Q9NXU5) -0.031
ALDH2 (UniProt P05091) 0.023
ADAM17 (UniProt P78536) -0.093
ABCF2 isoform 2 (UniProt Q9UG63) 0.016
AK4 (UniProt P27144) 0.02
ABCD3 (UniProt P28288) 0.044
ADAMTS5 (UniProt Q9UNA0) 0.073
ABHD16A (UniProt O95870) 0.064
AGO4 (UniProt Q9HCK5) 0.016
ALDH1B1 (UniProt P30837) 0.048
ANXA5 (UniProt P08758) -0.049
ANKRD27 (UniProt Q96NW4) 0
AMMECR1 (UniProt Q9Y4X0) 0.019
AP1G2 (UniProt O75843) 0.034
ASPH (UniProt Q12797) 0.01
ABI1 isoform 9 (UniProt Q8IZP0) 0.004
ABL2 (UniProt P42684) -0.141
AMD1 (UniProt P17707) -0.156
ANKRD52 (UniProt Q8NB46) 0.072
ANP32E (UniProt Q9BTT0) 0.011
AKT1 (UniProt P31749) 0.03
ACAA1 (UniProt P09110) -0.024
AFF4 (UniProt Q9UHB7) 0.016
